Measured values reported in PubChem BioAssay AID1159580 (chemical genetic matrix, 2015).
Where “and” joins values, the source holds several entries; their conditions need not be identical. Equal values may be shown once. About 2,000 (36%) of roughly 5,500 compounds were called active. Not shown: some 18% with an inconclusive outcome. No stated cut-off is given here; in the data, active means normalized growth mostly below about 0.91 (no sharp cut-off); inconclusive means no clear call, values can overlap the other calls; inactive means mostly above about 0.92. This is one part of the list.

Experiment: chemical genetic growth profiling, strain panel (AID 1159580);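 further: tested at 20 µM; growth read once vehicle control cultures reached saturation at 30 °C; 1 = growth at the plate median or of vehicle wells; lower values mean less growth of the strain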
Details: S. cerevisiae deletion strains, growth OD

Measured: normalized growth

NC(N)=NCCN1CCCCCCC1
inactive: locus YAL013W, strain DEP1, active compounds read low 1 | locus YAL021C, strain ccr4, active compounds read low 1.02 | locus YAL026C, strain drs2, active compounds read low 1.02 | locus YAL030W, strain snc1, active compounds read low 1.03 | locus YBL061C, strain skt5, active compounds read low 1.03 | locus YBR009C, strain hhf1, active compounds read low 1.03 | locus YBR021W, strain FUR4, active compounds read low 1.01 | locus YBR023C, strain chs3, active compounds read low 1.03 | locus YBR171W, strain sec66, active compounds read low 1.06 | locus YBR229C, strain ROT2, active compounds read low 1 | locus YBR231C, strain swc5, active compounds read low 0.999 | locus YBR279W, strain paf1, active compounds read low 1.02 | locus YCL011C, strain gbp2, active compounds read low 1.04 | locus YCL016C, strain dcc1, active compounds read low 1.02 | locus YCL029C, strain bik1, active compounds read low 1.01 | locus YCL061C, strain MRC1, active compounds read low 1.03 | locus YCL069W, strain vba3, active compounds read low 1.03 | locus YCR088W, strain abp1, active compounds read low 1.03 | locus YDL005C, strain med2, active compounds read low 1.04 | locus YDL035C, strain GPR1, active compounds read low 1.01 | locus YDL040C, strain nat1, active compounds read low 1.02 | locus YDL074C, strain BRE1, active compounds read low 1.01 | locus YDL101C, strain DUN1, active compounds read low 1 | locus YDL185W, strain tfp1, active compounds read low 1.01 | locus YDL192W, strain arf1, active compounds read low 1.03 | locus YDR001C, strain nth1, active compounds read low 1.02 | locus YDR069C, strain doa4, active compounds read low 1.02 | locus YDR101C, strain arx1, active compounds read low 1.01 | locus YDR137W, strain rgp1, active compounds read low 1.04 | locus YDR159W, strain sac3, active compounds read low 1.05 | locus YDR162C, strain NBP2, active compounds read low 1 | locus YDR195W, strain ref2 1.01 | locus YDR297W, strain sur2, active compounds read low 1.03 | locus YDR318W, strain mcm21, active compounds read low 1.02 | locus YDR334W, strain swr1, active compounds read low 1.03 | locus YDR335W, strain msn5, active compounds read low 1.03 | locus YDR388W, active compounds read low 1.02 | locus YDR392W, strain spt3, active compounds read low 0.986 | locus YDR502C, strain sam2, active compounds read low 1.01 | locus YEL003W, strain gim4, active compounds read low 1.02 | locus YEL037C, strain rad23, active compounds read low 1.03 | locus YEL061C, strain CIN8 (second series), active compounds read low 1.02 | locus YEL061C, strain CIN8, active compounds read low 1.01 | locus YER015W, strain faa2, active compounds read low 1.03 | locus YER016W, strain bim1, active compounds read low 1.02 | locus YER110C, active compounds read low 1.03 | locus YER111C, strain swi4, active compounds read low 1.03 | locus YER155C, strain BEM2 (second series), active compounds read low 1 | locus YER155C, strain BEM2, active compounds read low 0.998 | locus YER167W, strain BCK2, active compounds read low 1 | locus YFR010W, strain ubp6, active compounds read low 1.03 | locus YGL078C, strain dbp3, active compounds read low 1.04 | locus YGL086W, strain mad1, active compounds read low 1 | locus YGL167C, strain pmr1, active compounds read low 1.05 | locus YGL173C, strain kem1, active compounds read low 1.03 | locus YGL227W, strain vid30, active compounds read low 1.03 | locus YGL240W, strain doc1, active compounds read low 1.02 | locus YGL248W, strain PDE1, active compounds read low 1.01 | locus YGL253W, strain hxk2, active compounds read low 1.02 | locus YGR078C, strain PAC10, active compounds read low 1 | locus YGR135W, strain pre9, active compounds read low 1.02 | locus YGR252W, strain gcn5, active compounds read low 0.994 | locus YHR013C, strain ard1, active compounds read low 1.05 | locus YHR027C, strain rpn1, active compounds read low 1.03 | locus YHR030C, strain SLT2, active compounds read low 1.01 and 0.977 | locus YHR079C, strain IRE1 (second series), active compounds read low 1.02 | locus YHR079C, strain IRE1, active compounds read low 0.983 | locus YHR094C, strain hxt1, active compounds read low 1.02 | locus YHR129C, strain ARP1, active compounds read low 1 | locus YHR142W, strain chs7, active compounds read low 1.05 | locus YHR200W, strain rpn10, active compounds read low 1.03 | locus YIL066C, strain RNR3, active compounds read low 1.01 | locus YIL073C, strain SPO22, active compounds read low 1.04 | locus YIL125W, strain kgd1, active compounds read low 1.02 | locus YIR030C, strain dcg1, active compounds read low 1.02 | locus YJL092W, strain hpr5, active compounds read low 1.03 | locus YJL095W, strain BCK1 (second series), active compounds read low 1.02 | locus YJL095W, strain BCK1, active compounds read low 1.01 and 0.982 | locus YJL115W, strain asf1, active compounds read low 1.03 | locus YJL129C, strain trk1, active compounds read low 1.06 | locus YJL134W, strain LCB3, active compounds read low 1 | locus YJL154C, strain vps35, active compounds read low 1.01 | locus YJL164C, strain tpk1, active compounds read low 1.04 | locus YJL166W, strain qcr8, active compounds read low 1.04 | locus YJL168C, strain set2, active compounds read low 1.03 | locus YJL187C, strain SWE1 (second series), active compounds read low 1.01 | locus YJL187C, strain SWE1, active compounds read low 1.04
